Screening data (PubChem BioAssay)
KCNH2 WT inh: qHTS for Inhibitors of KCHN2 3.1: Wildtype qHTS. U2OS, BacMam KCNH2, thallium flux FluxOr; active compounds read low. activity change, % at 1.84 µM. hit rate 0.37% among 340,000;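 active means maximum activity change below -70%; inconclusive means maximum activity change between -70% and -50%; inactive means maximum activity change above -50%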
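U2OS cells transduced with wild-type KCNH2 virus are loaded with FluxOr dye for 45 min, and thallium flux is measured in kinetic reads before and after stimulation buffer. Rate constants are normalized to DMSO controls.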
Six1-Eya2 inh: qHTS Assay for Inhibitors of the Six1/Eya2 Interaction | Homeobox protein SIX1 (Homo sapiens) + Protein phosphatase EYA2 (Homo sapiens), … | AlphaScreen GST-Six1/His-Eya2 binding, biochemical; active compounds read low | activity change, % (test concentration not listed) | hit rate 0.56% among 360,000 | AID 651725, 2012
Target sequence (O00167 whole entry, looked up): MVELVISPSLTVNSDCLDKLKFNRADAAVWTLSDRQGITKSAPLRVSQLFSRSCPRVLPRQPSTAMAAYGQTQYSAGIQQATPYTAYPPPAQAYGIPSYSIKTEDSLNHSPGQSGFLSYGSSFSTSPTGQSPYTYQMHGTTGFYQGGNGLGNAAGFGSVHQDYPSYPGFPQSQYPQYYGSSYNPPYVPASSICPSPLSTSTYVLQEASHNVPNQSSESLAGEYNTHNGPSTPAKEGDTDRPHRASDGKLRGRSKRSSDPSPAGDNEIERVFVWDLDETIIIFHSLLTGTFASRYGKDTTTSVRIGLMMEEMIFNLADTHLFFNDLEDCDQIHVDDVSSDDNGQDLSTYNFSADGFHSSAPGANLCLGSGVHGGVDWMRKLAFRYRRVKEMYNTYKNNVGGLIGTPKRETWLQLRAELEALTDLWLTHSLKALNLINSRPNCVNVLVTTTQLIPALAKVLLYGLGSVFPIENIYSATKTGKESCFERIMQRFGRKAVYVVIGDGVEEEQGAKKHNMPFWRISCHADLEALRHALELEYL
Target sequence (Q15475 whole entry, looked up): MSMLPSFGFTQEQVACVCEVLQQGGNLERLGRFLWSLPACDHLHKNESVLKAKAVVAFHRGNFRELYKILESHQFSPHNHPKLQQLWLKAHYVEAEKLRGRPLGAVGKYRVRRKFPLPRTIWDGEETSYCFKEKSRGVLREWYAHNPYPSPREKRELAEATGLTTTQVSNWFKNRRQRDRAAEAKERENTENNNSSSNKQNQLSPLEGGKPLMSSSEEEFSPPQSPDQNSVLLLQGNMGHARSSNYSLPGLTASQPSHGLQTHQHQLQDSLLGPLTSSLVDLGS
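AlphaScreen luminescence read after one hour at 37 °C in darkness. Pin-transferred compounds met GST-Six1 and His-Eya2 protein (5X stock 250 nM/500 nM) plus glutathione donor and Ni-chelate acceptor beads (5X, 50 ug/mL).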
KDM4E inh: qHTS Assay for Inhibitors of Human Jumonji Domain Containing 2E (JMJD2E); Lysine-specific demethylase 4E (Homo sapiens), B2RXH2; JMJD2E catalytic domain, FDH-coupled NADH fluorescence (FDH is formaldehyde dehydrogenase); Potency, µM (series often up to 57.1 µM), inactives show at the highest dose activity change, negative = inhibition, usual class: inhibitors; hit rate 1.6% among 230,000; active means well fitted inhibition curve with a large enough effect, not every such curve was filed as active; inconclusive means small, poorly fitted or top-dose-only effect, or another doubt; inactive means no such curve, though single readings can be large or run the other way;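 further: potency means the concentration at half of the fitted maximal effect; 0% = wells with enzyme and -100% = buffer wells without enzyme; nearly all actives have a fitted effect of over 50% in size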
KCNH2 3.1 block: qHTS for Inhibitors of KCHN2 3.1: Mutant qHTS. Potassium voltage-gated channel subfamily H member 2, brain isoform KCNH2 3.1 (human). U2OS KCNH2 3.1, thallium flux FluxOr; active compounds read low. activity change, % (tested at about 1.8 µM). hit rate 0.95% among 340,000;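 active means maximum activity change below -70%; inconclusive means maximum activity change from -70% to -50%; inactive means maximum activity change above -50%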;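 further: thallium influx rate constant from kinetic fluorescence after stimulation buffer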
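Kinetic fluorescence (2 min after stimulation buffer) measures Tl+ influx through KCNH2 3.1 expressed by viral transduction in U2OS cells; the rate constant is normalized against DMSO controls serving as positive and negative references.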
CtBP-E1A blk: qHTS Assay for Inhibitors of the CtBP/E1A Interaction; CtBP / adenovirus E1A interaction (AlphaScreen); AlphaScreen GST-E1A/His-CtBP binding, 1536-well; active compounds read low; activity change, % (test concentration not listed); hit rate 0.49% among 340,000; AID 651724, 2012
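Protein mix (5X: 125 nM each GST-E1A, His-CtBP) was incubated with pinned compound 2 h at 37 deg C in dark, in 50 mM Tris pH 8.0 buffer with 300 mM NaCl. Glutathione donor and nickel acceptor beads followed; AlphaScreen signal read after 1 h.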
Starred values were filed as active, the others as inactive; i = inactive; ? = inconclusive; / = no result given; ! = a repeat was not active. In the library only some 2% were active in any assay of this set; here they are far more common. Unless noted, no stated cut-off is given here; in the data, active means activity change below about -65%; inconclusive means mostly about -30% to -63%; inactive means weaker than that. Unless noted, on the % scale 0 is the no-effect control and ±100 the full control effect.

SMILES	KCNH2 WT inh	Six1-Eya2 inh	KDM4E inh	KCNH2 3.1 block	CtBP-E1A blk
C=CCN1CCc2cc(O)c(O)cc2[C@H](c2ccccc2)C1	/	/	25µM*	/	/
Cc1cc(Nc2cccc(Cl)c2Cl)n2ncnc2n1	-222*	7	/	-3	14
O=C(CSc1nc2cc(Cl)ccc2s1)c1cc2ccccc2o1	-14	3	?	16	6
Cc1[nH]c(N=Nc2ccccc2)nc1N=Nc1ccccc1	-10	?	?	-13	-66*
O=C(N/N=C/c1cc(Br)ccc1O)C(c1ccncc1)N1CCOCC1 (stereo not given)	0	-89*	6%	15	14
CC(=O)Oc1ccc2c(c1)OC(c1ccccc1)CC21CC(C)(C)NC(=O)N1 (stereo not given)	-3	-1	5%	0	5
Cc1cc(Cl)ccc1OCC(O)CNCCc1ccc(S(N)(=O)=O)cc1 (stereo not given)	?	0	/	-98*	/
CCCS(=O)(=O)N1CCN=C1SCc1cccc(C)c1	-40	7	20%	/	8
O=C(Nc1ccc(N2CCN(C(=O)c3ccco3)CC2)c(Cl)c1)c1cc2ccccc2o1	-24	-7	?	-113*	-5
CCCc1nc2ccccc2c(=O)n1/N=C/c1ccc(O)cc1O	5	-20	32µM*	3	?
COc1ccc(/C=C/C(=O)NC(=S)Nc2ccc(S(=O)(=O)Nc3cc(C)on3)cc2)cc1	7	-11	/	0	-25
O=C(c1sc2cc([N+](=O)[O-])ccc2c1Cl)N1CCOCC1	-97*	0	-13%	40	-6
CN(C(=O)c1ccccc1C(=O)OCC(=O)Nc1ccc(OC(F)F)cc1)c1ccccc1	7	0	/	0	9
COc1ccc(C(=O)NC2CCCCCC2)cc1S(=O)(=O)N1CCCc2ccccc21	4	-2	-2%	-6	-4
O=C(/C=C/c1ccc(Cl)cc1Cl)N(Cc1ccccc1)C1CCS(=O)(=O)C1 (stereo not given)	-8	7	-4%	-3	3
Cc1ccc(S(=O)(=O)CC(C)N2CCOCC2)c(S(=O)(=O)CC(C)N2CCOCC2)c1 (stereo not given)	-224*	2	-3%	8	7
O=C(Cc1ccc(F)cc1)Oc1ccc(C(=S)N2CCCC2)cc1	8	-71*	8%	3	-1
O=C(N/N=C/C(Br)=C\c1ccccc1)c1n[nH]c2c1CCC2	-6	-21	?	10	-87*
S=C(NCc1cccnc1)c1ccccc1	2	1	/	15	-5
O=C(O)c1cccc(-n2cccc2/C=C\[N+](=O)[O-])c1	4	-22	14µM*	12	-9
CC(C)c1ccc(N2C(=O)C(Cl)=C(N3CCOCC3)C2=O)cc1	4	0	/	-1	0
CC(=O)Nc1ccc(CN2CCC(CO)(CCOc3ccccc3)CC2)cc1	52	2	7%	?	-20
COc1cccc(CNc2ccc(N3CCC(C)CC3)cc2)c1OC	11	-72*	13µM*	-5	-70*
CCN(CC)CCC(c1ccc(N(C)C)cc1)c1c(OC)cc(OC)c2c(-c3ccccc3)cc(=O)oc12 (stereo not given)	2	?	-1%	-112*	?
O=C1C2CCCCC2C(=O)N1Cc1ccccc1 (stereo not given)	-2	-1	1%	3	4
SMILES	KCNH2 WT inh	Six1-Eya2 inh	KDM4E inh	KCNH2 3.1 block	CtBP-E1A blk
O=C(Nc1cccc(-c2nn[nH]n2)c1)c1ccc(Br)s1	11	?	/	16	-69*
O=C(Cc1ccccc1)NNC(=S)Nc1ccccc1	10	-11	4%	12	2
CCN(CC)S(=O)(=O)c1ccc(-c2cn3ccccc3n2)cc1	-100*	-2	/	-4	-2
CCOc1ncccc1C(=O)OCc1ccc(C#N)cc1	-1	11	7%	-6	4
O=[N+]([O-])/C(C(Cl)=C(Cl)Cl)=C(\Sc1ccccc1)N1CCCCC1	2	5	-28%	-1	/
NC(=O)CSc1oc(-c2ccco2)nc1S(=O)(=O)c1ccccc1	-12	-1	/	-8	-4
CCCCN(Cc1ccco1)S(=O)(=O)c1csc(C(N)=O)c1	-159*	-6	/	-182*	-18
CCOC(=O)c1cccc(Nc2ncnc3ccc(C)cc23)c1	13	-4	-7%	-85*	1
COC(=O)Cc1cc(=O)n(-c2nc3ccccc3[nH]2)[nH]1	12	-92*	?	7	-86*
CCOc1ccccc1N1CCN(C(=O)c2c(-c3ccccc3Cl)noc2C)CC1	-10	2	-4%	-4	5
Cc1ccc(-c2ccc(=O)n(CC(=O)N3CCN(c4cccc(C)c4)C(C)C3)n2)cc1 (stereo not given)	-6	-5	-4%	3	5
CC(=O)c1ccc(N2CCN(c3ncc(C(F)(F)F)cc3Cl)CC2)cc1	18	-10	-19%	7	-1
Oc1ccc(N=C/C=C/c2ccc(Br)cc2)cc1-c1nc2ccccc2s1	/	/	14µM*	/	/
CC(C)c1cc(C(=O)N/N=C/c2cccnc2)n[nH]1	-3	2	-3%	10	10
O=C(CSc1nc2ccccc2c(=O)n1-c1ccc(F)cc1F)NC1CC1	-5	0	/	-1	-12
COc1ccc(C(OCC(O)CN(C)C2CCCCC2)c2ccc(OC)cc2)cc1 (stereo not given)	0	-11	/	-44	-2
O=C(N/N=C/c1cc([N+](=O)[O-])ccc1O)c1cccc(NC(=O)c2cccc(Cl)c2)c1	-2	-2	/	22	4
Cc1ccc(S(=O)(=O)/N=C2\C=C(NS(=O)(=O)c3ccccc3)C(=O)c3ccccc32)c(C)c1	1	-16	/	1	-12
CC1CCN(S(=O)(=O)c2ccc(C(=O)NCc3cccnc3)cc2)CC1	-263*	0	-5%	3	3
C/C(=N/NC(=O)CNC(=O)c1ccc2c(c1)OCO2)c1ccc2c(c1)CCCC2	-6	-1	10%	10	6
Cc1ccn2c(NC3CCCC3)c(-c3ccccn3)nc2c1	-11	-66*	1%	-24	-80*
O=C(N/N=C/c1cc([N+](=O)[O-])ccc1O)C1CCCCC1	4	-74*	7.1µM*	1	-73*
O=c1c(-c2cc(O)c(O)c(O)c2)coc2cc(O)c(O)c(O)c12	/	/	2.8µM*	/	/
CCC1Nc2ncnc(N3CCN(c4ccccc4)CC3)c2N(Cc2ccc(Br)cc2)C1=O (stereo not given)	6	-28	/	-88*	/
